Test results as given in PubChem BioAssay (NCATS).
Where “and” joins values, the source holds several entries; their conditions need not be identical. Equal values may be shown once. Inconclusive results are not listed. Calls of active or inactive are those of the source. Unless noted, calls follow the shape of the full dose curve.

assay: Validation of Assay for Modulators of Lamin A Splicing (AID 1459; active = well fitted curve in the direction sought with a large enough effect in the signal ratio; the % refers to the signal ratio;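 also: cells exposed to compound for two days before reading; 0% is about no effect; ratio rise marks activators and ratio drop marks inhibitors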); details: Lamin A splicing dual RFP/GFP fluorescence reporter; series mostly up to 9.22 µM
In short: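 S3 HeLa cells stably expressing a lamin A-EGFP splicing minigene and DsRed2 were seeded at 600 cells/well in Opti-MEM with 2% FBS, pin-dosed, and incubated 48 hrs at 37 °C, 5% CO2. Laser-scanning cytometry (488 nm) gave GFP/RFP total intensity ratio.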

Row | Compound | outcome
1 | O=C(NCCNCC(O)COc1ccc(O)cc1)N1CCOCC1 (stereo not given) | inactive
2 | Cc1cc(C)c(NC(=O)C[C@H](CC(=O)O)c2cccc3ccccc23)c(C(=O)N2CCC3(CCCC3)CC2)c1 | inactive
3 | O=c1[nH]c(=O)n([C@H]2C[C@H](O)[C@@H](CO)O2)cc1/C=C/Br | inactive

assay: qHTS Assay for Lipid Storage Modulators (AID 1519); details: Drosophila S3 cells, BODIPY lipid droplet/cell ratio, laser cytometry; at 25.7 µM (top of the series); cells loaded with oleic acid; as to activity change, negative = inhibition: % is scaled to controls: 0 for no effect and ±100 for the full control effect
In short: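 Cells seeded at 5,000 per well were treated with compounds over a concentration series and loaded with oleic acid (400 uM, as added). Lipid droplet fluorescence (488 nm excitation, 500-530 nm channel) was read by laser-scanning cytometry and normalized to 20 uM Triacsin C.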

Row | Compound | activity change, negative = inhibition
4 | CCCOc1cc(N)ccc1C(=O)OCCN(CC)CC | -0.11% (inactive)
5 | Cc1ncc(C[n+]2csc(CCO)c2C)c(N)n1 | -1.32% (inactive)
6 | Nc1ccc(N=Nc2ccccc2)c(N)n1 | -0.0516% (inactive)
7 | O=C(O)Cc1cc(I)c(Oc2ccc(O)c(I)c2)c(I)c1 | -0.457% (inactive)
8 | CN1CCc2c(c3ccccc3n2Cc2ccccc2)C1 | -1.45% (inactive)
9 | CCSc1ccc2c(c1)N(CCCN1CCN(C)CC1)c1ccccc1S2 | -4.9% (inactive)
10 | CC1(C)S[C@@H]2[C@H](NC(=O)C3(N)CCCCC3)C(=O)N2[C@H]1C(=O)O | -0.399% (inactive)
11 | CNC(=O)c1c(I)c(C(=O)NCC(=O)Nc2c(I)c(C(=O)O)c(I)c(C(=O)NCCO)c2I)c(I)c(N(C)C(C)=O)c1I | -2.02% (inactive)
12 | O=C(O)CCC(=O)c1ccc(-c2ccccc2)cc1 | 2.12% (inactive)
13 | O=C1NCCN1c1ncc([N+](=O)[O-])s1 | -0.923% (inactive)
14 | CN1C(=O)OC(C)(C)C1=O | 0.553% (inactive)
15 | COc1cc(S(C)=O)ccc1-c1nc2ncccc2[nH]1 (stereo not given) | 0.171% (inactive)
16 | CC(=O)[C@H]1CC[C@H]2[C@@H]3C=CC4=CC(=O)CC[C@@]4(C)[C@H]3CC[C@]12C | -2.63% (inactive)
17 | CC(=O)N=c1sc(S(N)(=O)=O)nn1C | -5.24% (inactive)

same assay, conditions: Drosophila S3 cells, BODIPY lipid droplet/cell ratio, laser cytometry; at 57.5 µM (top of the series); cells loaded with oleic acid

Row | Compound | activity change, negative = inhibition
18 | O=C(NCCNCC(O)COc1ccc(O)cc1)N1CCOCC1 (stereo not given) | -2.06% (inactive)
19 | Nc1ccc(N=Nc2ccccc2)c(N)n1 | 17.8% (inactive)
20 | CC(=O)Nc1ccc(OC(=O)c2ccccc2O)cc1 | 5.77% (inactive)
21 | CC1CCC(NC(=O)N(CCCl)N=O)CC1 (stereo not given) | 0.815% (inactive)
22 | Cc1cccc(C)c1NC(=O)C1CCCCN1C (stereo not given) | 7.8% (inactive)
23 | CC(=O)Oc1cccc(C(=O)O)c1OC(C)=O | 4.19% (inactive)
24 | O=C(CCCCCCCCCCCCC1CCCC1)Nc1ccc(S(=O)(=O)c2ccc(NC(=O)CCCCCCCCCCCCC3CCCC3)cc2)cc1 | 10% (inactive)
25 | N#Cc1ccc2c(c1)N(CCCN1CCC(O)CC1)c1ccccc1S2 | 6.36% (inactive)
26 | CC(=O)Oc1cccc2c1C(=O)c1c(OC(C)=O)cc(C(=O)O)cc1C2=O | 13.8% (inactive)
27 | CC1CCCC(C)N1NC(=O)c1ccc(Cl)c(S(N)(=O)=O)c1 (stereo not given) | 2.67% (inactive)
28 | CC(C)c1nc(N(C)S(C)(=O)=O)nc(-c2ccc(F)cc2)c1/C=C/C(O)CC(O)CC(=O)O (stereo not given) | 2.85% (inactive)
29 | O=C1c2ccccc2C(=O)c2c1ccc(O)c2O | 15% (inactive)
30 | C=CC(C)(O)CC/C=C(\C)CCC=C(C)C (stereo not given) | 0.625% (inactive)
31 | NCC(O)CC(=O)O (stereo not given) | 7.57% (inactive)
32 | N[C@H](CC(=O)O)C(=O)O | -1.19% (inactive)
33 | CCCc1nc(C(C)(C)O)c(C(=O)OCc2oc(=O)oc2C)n1Cc1ccc(-c2ccccc2-c2nn[nH]n2)cc1 | 8.57% (inactive)
34 | CC[C@H]1OC(=O)[C@H](C)[C@@H](O[C@H]2C[C@@](C)(OC)[C@@H](O)[C@H](C)O2)C(C)[C@@H](O[C@@H]2O[C@H](C)C[C@H](N(C)C)[C@@H]2O)[C@](C)(OC)C[C@@H](C)C(=O)[C@H](C)[C@@H](O)[C@]1(C)O (stereo not given in full) | 7.44% (inactive)
35 | CC(=O)N=c1sc(S(N)(=O)=O)nn1C | -1.51% (inactive)

same assay, conditions: Drosophila S3 cells, BODIPY lipid droplet/cell ratio, laser cytometry; measured here: cell count channel max response; cells loaded with oleic acid

Row | Compound | max response
36 | CCCOc1cc(N)ccc1C(=O)OCCN(CC)CC | -10.4%
37 | O=C(NCCNCC(O)COc1ccc(O)cc1)N1CCOCC1 (stereo not given) | -28.3%
38 | Cc1ncc(C[n+]2csc(CCO)c2C)c(N)n1 | 9.62%
39 | Nc1ccc(N=Nc2ccccc2)c(N)n1 | -20.4% and -3.25%
40 | O=C(O)Cc1cc(I)c(Oc2ccc(O)c(I)c2)c(I)c1 | 2.07%
41 | CC(=O)Nc1ccc(OC(=O)c2ccccc2O)cc1 | 14.6%
42 | CC1CCC(NC(=O)N(CCCl)N=O)CC1 (stereo not given) | 10.3%
43 | Cc1cccc(C)c1NC(=O)C1CCCCN1C (stereo not given) | 19%
44 | CC(=O)Oc1cccc(C(=O)O)c1OC(C)=O | 10.5%
45 | O=C(CCCCCCCCCCCCC1CCCC1)Nc1ccc(S(=O)(=O)c2ccc(NC(=O)CCCCCCCCCCCCC3CCCC3)cc2)cc1 | 14.8%
46 | CN1CCc2c(c3ccccc3n2Cc2ccccc2)C1 | 1.19%
47 | CCSc1ccc2c(c1)N(CCCN1CCN(C)CC1)c1ccccc1S2 | -20.1%
48 | N#Cc1ccc2c(c1)N(CCCN1CCC(O)CC1)c1ccccc1S2 | 2.04%
49 | CC1(C)S[C@@H]2[C@H](NC(=O)C3(N)CCCCC3)C(=O)N2[C@H]1C(=O)O | 10.5%
50 | CC(=O)Oc1cccc2c1C(=O)c1c(OC(C)=O)cc(C(=O)O)cc1C2=O | 25.9%
51 | CC1CCCC(C)N1NC(=O)c1ccc(Cl)c(S(N)(=O)=O)c1 (stereo not given) | 17.3%
52 | CC(C)c1nc(N(C)S(C)(=O)=O)nc(-c2ccc(F)cc2)c1/C=C/C(O)CC(O)CC(=O)O (stereo not given) | 4.28%
53 | O=C1c2ccccc2C(=O)c2c1ccc(O)c2O | 2.35%
54 | CNC(=O)c1c(I)c(C(=O)NCC(=O)Nc2c(I)c(C(=O)O)c(I)c(C(=O)NCCO)c2I)c(I)c(N(C)C(C)=O)c1I | -4.35%
55 | O=C(O)CCC(=O)c1ccc(-c2ccccc2)cc1 | -6.39%
56 | O=C1NCCN1c1ncc([N+](=O)[O-])s1 | 0.859%
57 | CN1C(=O)OC(C)(C)C1=O | 9.38%
58 | C=CC(C)(O)CC/C=C(\C)CCC=C(C)C (stereo not given) | 5.67%
59 | NCC(O)CC(=O)O (stereo not given) | 11%
60 | N[C@H](CC(=O)O)C(=O)O | -13%
61 | CCCc1nc(C(C)(C)O)c(C(=O)OCc2oc(=O)oc2C)n1Cc1ccc(-c2ccccc2-c2nn[nH]n2)cc1 | 19.2%
62 | COc1cc(S(C)=O)ccc1-c1nc2ncccc2[nH]1 (stereo not given) | -21.2%
63 | CC[C@H]1OC(=O)[C@H](C)[C@@H](O[C@H]2C[C@@](C)(OC)[C@@H](O)[C@H](C)O2)C(C)[C@@H](O[C@@H]2O[C@H](C)C[C@H](N(C)C)[C@@H]2O)[C@](C)(OC)C[C@@H](C)C(=O)[C@H](C)[C@@H](O)[C@]1(C)O (stereo not given in full) | 9.53%
64 | CC(=O)[C@H]1CC[C@H]2[C@@H]3C=CC4=CC(=O)CC[C@@]4(C)[C@H]3CC[C@]12C | -13.1%
65 | CC(=O)N=c1sc(S(N)(=O)=O)nn1C | -10.9% and 5.08%
